Data reported in PubChem BioAssay (EPA / NIEHS).
The source made the active and inactive calls. The calls were made as follows: active = hit-call score of the fitted dose curve at least 0.9, where 1 is the maximum; inactive = score below 0.9.

What follows are compounds tested against Bile acid receptor (Homo sapiens) (UniProt Q96RI1) (assay: ATG_IR1_CIS: Attagene CIS-FACTORIAL HepG2 Assay for human Nuclear Receptor Subfamily 1 Group H Member 4 (NR1H4), IR1 submotif (AID 2282946)). Conditions: IR1 reporter transcription, actives raise or lower the signal.
Sequence of Bile acid receptor (Homo sapiens) (Q96RI1 whole entry, looked up): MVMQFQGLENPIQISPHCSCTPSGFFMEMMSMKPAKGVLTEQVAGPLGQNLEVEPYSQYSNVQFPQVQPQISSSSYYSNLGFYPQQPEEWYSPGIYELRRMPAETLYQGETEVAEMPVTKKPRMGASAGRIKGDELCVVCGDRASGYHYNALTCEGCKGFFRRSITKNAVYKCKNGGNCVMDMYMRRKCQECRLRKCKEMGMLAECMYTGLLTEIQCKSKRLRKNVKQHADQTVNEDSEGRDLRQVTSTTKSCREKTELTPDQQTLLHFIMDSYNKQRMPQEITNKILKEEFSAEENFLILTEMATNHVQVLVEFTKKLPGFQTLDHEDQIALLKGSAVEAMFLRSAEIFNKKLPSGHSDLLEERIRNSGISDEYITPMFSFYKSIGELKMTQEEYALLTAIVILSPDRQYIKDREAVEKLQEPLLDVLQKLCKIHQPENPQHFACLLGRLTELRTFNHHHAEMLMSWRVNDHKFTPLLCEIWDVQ
Experimental: ATG_CIS is a cell-based, multiplexed-readout assay that uses HepG2, a human liver cell line, with measurements taken at 24 hours after chemical dosing in a 24-well plate.ATG_IR1_CIS is one of 52 assay component(s) measured or calculated from the ATG_CIS assay. It is designed to make measurements of mRNA induction, a form of inducible reporter, as detected with fluorescence intensity signals by Reverse transcription polymerase chain reaction (RT-PCR) and Capillary electrophoresis technology.Data from the assay component ATG_IR1_CIS was analyzed into 1 assay endpoint. This assay endpoint, ATG_IR1_CIS, was analyzed with bidirectional fitting relative to DMSO as the negative control and baseline of activity. Using a type of inducible reporter, measures of mRNA for gain or loss-of-signal activity can be used to understand the reporter gene at the transcription factor-level as they relate to the gene NR1H4. Furthermore, this assay endpoint can be referred to as a primary readout, because this assay has produced multiple assay endpoints where this one serves a reporter gene function. To generalize the intended target to other relatable targets, this assay endpoint is annotated to the nuclear receptor intended target family, where the subfamily is non-steroidal.
Human liver HepG2 cells are transiently transfected with multiple reporter transcription units (MRTUs) in 6-well plates using FuGene 6 reagent (Roche; 3 ml FuGene/1 mg DNA). The MRTU constructs are regulated by a cis-regulating element (promoter). […] A major difference between the CIS and TRANS system is that in CIS activities of endogenous TFs are measured, whereas the TRANS assay evaluates changes in activities of exogenous, chimeric NR-Gal4 proteins. […] At the end of 24 hour incubation, total RNA was isolated using TriZol reagent (Invitrogen). The isolated RNA is then reverse-transcribed using oligo(dT) primer and Mo-MLV reverse transcriptase (Invitrogen) with DNAse I (Ambion) treatment for 30 min. The one-tenth of the produced cDNA was amplified by PCR using Taq DNA polymerase (Invitrogen) and two reporter sequence-specific primers. The PCR products were fluorescently labeled by primer extension with 6-arboxyfluorescein (6-FAM) 5'-labeled reporter sequence-specific primer (2 min at 95 C, 20 s at 68 C and 10 min at 72 C) and these products were digested with 5U of HpaI (New England Biolabs) for 2h at 37 C. The fragments were purified using Qiaquick PCR columns (Qiagen), analyzed on an ABI 3130xL genetic analyzer (Applied Biosystems) with peak positions identified by using a set of X-rhodamine (ROX)-labeled MapMarker1000 molecular weight standards (BioVentures). The raw capillary electrophoresis data was processed using Attagraph software (Attagene).

Structure (SMILES) | outcome | AC50
NC(=O)c1ccc(N)cc1 | inactive | 
[O-][n+]1ccc(Cl)cc1 | inactive | 
COC(=O)[C@]1(C)CCC[C@@]2(C)[C@H]1CC=C1C=C(C(C)C)CC[C@@H]12 |  | 6.77 µM (active)
O=C(CC(C(=O)OC1CCCCC1)S(=O)(=O)O)OC1CCCCC1 (stereo not given) | inactive | 
CCCCNC(N)=O | inactive | 
CCCc1c(OCCCCc2nn[nH]n2)ccc(C(C)=O)c1O | inactive | 
CCCCCC[C@@H](O)C/C=C\CCCCCCCC(=O)O |  | 149 µM (active)
CCO[Si](OCC)(OCC)c1ccccc1 | inactive | 
Oc1cccc2ccccc12 | inactive | 
CC(C)CC(=O)CC(C)CC(C)C (stereo not given) | inactive | 
Cc1cc2nc3c(=O)[nH]c(=O)nc-3n(C[C@H](O)[C@H](O)[C@H](O)CO)c2cc1C | inactive | 
O=C1NC(=O)[C@@H]2CC=CC[C@H]12 | inactive | 
CN1CCCC1 | inactive | 
C=CC(C)(CCC=C(C)C)OC(=O)c1ccccc1 (stereo not given) | inactive | 
CCCCOC(=O)COc1ccc(Cl)cc1Cl |  | 24.4 µM (active)
Cc1ccccc1S(N)(=O)=O | inactive | 
c1ccc(CNc2ncnc3nc[nH]c23)cc1 | inactive | 
C/C=C(\C)C(=O)OCC/C=C\CC | inactive | 
CCCCCCCCCCCCCCCCCC[N+](C)(C)C |  | 45.2 µM (active)
Oc1ccc(Cl)cc1C1CCCC1 |  | 57.8 µM (active)

Structure (SMILES) | outcome | AC50
COC(=O)CCSCCC(=O)OC | inactive | 
CC/C=C\CCO | inactive | 
CC1=CCCC(C)(C)C12CCC(C)O2 (stereo not given) | inactive | 
O=C(OCc1ccccc1)c1ccccc1 | inactive | 
CCOc1ccc2c(c1)C(C)CC(C)(C)N2 (stereo not given) | inactive | 
CCOC(=O)CC(=O)OCC | inactive | 
CC/C=C/CCO | inactive | 
CNC[C@H](O)[C@@H](O)[C@H](O)[C@H](O)CO | inactive | 
Oc1ccc(Oc2ccccc2)cc1 | inactive | 
O=[N+]([O-])c1ccc2nc[nH]c2c1 | inactive | 
Sc1nc2ccccc2s1 | inactive | 
CCC(=O)OCc1ccc(OC)cc1 | inactive | 
CCCCCC1CCCC(=O)O1 (stereo not given) | inactive | 
Clc1ccccn1 | inactive | 
CCO[Si](CCCN)(OCC)OCC | inactive | 
O=C(Oc1ccccc1)c1ccccc1 | inactive | 
O=C(O)Cc1c[nH]c2ccccc12 | inactive | 
CC(C)(C)NC(=O)[C@@H]1CN(Cc2cccnc2)CCN1C[C@@H](O)C[C@@H](Cc1ccccc1)C(=O)N[C@H]1c2ccccc2C[C@H]1O | inactive | 
Cc1cc(-n2nc3ccc(Cl)cc3n2)c(O)c(C(C)(C)C)c1 | inactive | 
NC(N)=Nc1nc(CSCCC(N)=NS(N)(=O)=O)cs1 | inactive | 
